Measurements from PubChem BioAssay AID624168 (Sanford-Burnham Center for Chemical Genomics, 2012).
“And” between values parts separate entries of the source, which are not always exact repeats. Equal entries are not always repeated. The campaign covered roughly 360,000 compounds. About 800 (0.22%) were called active. This is one part of a sample in which actives are shown more often than they occur.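 The calls were made as follows: active = activation of at least 8% versus controls, or a plate z-score of at least 8; inactive = the rest.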

Experiment: compounds raising alpha-dystroglycan glycosylation – uHTS, Pro5-aDG cells, AlphaScreen, primary screen (AID 624168);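 also: Pro5 are CHO cells carrying HIG-tagged alpha-DG that lacks glycosylation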
Details: alpha-DG glycosylation AlphaScreen (IIH6), at 10 µM, stronger effect = higher value, 0% Pro5, 100% B10-LARGE cell signal

| Structure (SMILES) | activation |
| --- | --- |
| O=[N+]([O-])c1ccc(C=Nc2ccc(Cl)cc2Cl)s1 | -0.4% (inactive) |
| Cc1ccc(N2C(=O)SC(N(CC(=O)O)c3ccc(C)cc3)C2=O)cc1 (stereo not drawn) | 1.3% (inactive) |
| O=C(c1ccc(F)cc1)C1CCN(Cc2cn[nH]c2-c2ccccc2)CC1 | -0.1% (inactive) |
| COCCc1nn2c(=O)cc(COC(=O)c3cc(OC)c(OC)c(OC)c3)nc2s1 | -0.1% (inactive) |
| Cc1c(CN2CCC(CO)(CCOc3ccccc3)CC2)[nH]c2ccc(Cl)cc12 | 2.4% (inactive) |
| O=C(Cc1ccc(S(=O)(=O)N2CCOCC2)s1)N1CCN(c2ccc(C(F)(F)F)cc2[N+](=O)[O-])CC1 | 0.7% (inactive) |
| CCN(CC)CCNCc1ccc(OCc2ccc(Cl)nc2)c(OC)c1 | 0.3% (inactive) |
| COc1ccccc1C1SCCN1C(=O)c1ccc([N+](=O)[O-])cc1 (stereo not drawn) | 6.9% (active) |
| O=C(Nc1nnc(-c2ccccc2)o1)c1cccc(S(=O)(=O)N2CCOCC2)c1 | 0.3% (inactive) |
| Cc1ccsc1C(=O)NCCc1ccco1 | -0.1% (inactive) |
| CN(O)C(=S)c1ccccc1 | -0.2% (inactive) |
| COc1cc(OC)cc(C(=O)NC(=S)N2CCN(c3ccc(C(F)(F)F)cc3[N+](=O)[O-])CC2)c1 | 0.3% (inactive) |
| COc1cccc(CN(C)CC(O)COC(c2ccccc2)c2ccccc2C)c1 (stereo not drawn) | 0.1% (inactive) |
| CCn1cc(CN2CCC(C(=O)Nc3cccc(-c4cccc(Cl)c4)c3)CC2)cn1 | 3.4% (inactive) |
| CCOc1ccc(NC(=O)c2ccc(NC(=O)C3CCCO3)cc2)cc1 (stereo not drawn) | 0.1% (inactive) |
| COc1ccc(CCCNC(=O)C2Cc3c(-c4cccc(C(N)=O)c4)ccnc3O2)cc1 (stereo not drawn) | 0.1% (inactive) |
| CC(C)C(c1nnnn1C(C)(C)C)N1CCN(Cc2cccnc2)CC1 (stereo not drawn) | -0.3% (inactive) |
| O=C(Cn1ncc2c3ccccc3n(Cc3ccccc3)c2c1=O)NCc1ccccn1 | -0.4% (inactive) |
| CCN(CC)C(=O)C1=C(C)N(Cc2ccc(OC)cc2)C(=O)C(CC(=O)NCc2ccco2)C1 (stereo not drawn) | -0.1% (inactive) |
| COc1cc(C(=O)NCCOC(=O)c2cccc(N(C)C)c2)cc(OC)c1OC | 0% (inactive) |
| Cc1nc2nc[nH]n2c(=O)c1NC(=O)c1cccc(OCC(C)C)c1 | 0.1% (inactive) |
| Cc1ccc(F)c(S(=O)(=O)NC(=O)C2(C)CCN2C(=O)c2ccco2)c1 (stereo not drawn) | -0.2% (inactive) |
| Cc1ccccc1OCc1nnc(SCC(=O)N2c3ccccc3Sc3ccc(Cl)cc32)o1 | 0.3% (inactive) |
| O=C(Cn1nnc(N2CCCCC2)n1)c1ccc(Cl)c(Cl)c1 | -0.1% (inactive) |

| Structure (SMILES) | activation |
| --- | --- |
| CC1CCCN(S(=O)(=O)c2ccc(N(C(=O)c3cnccn3)C(C(=O)NC3CCCCC3)c3cccs3)cc2)C1 (stereo not drawn) | -0.1% (inactive) |
| Cc1c(C(=O)N2CCCC2)c(S(=O)(=O)NCC(C)c2ccccc2)c(C)n1C (stereo not drawn) | -0.1% (inactive) |
| CC(C)C(=O)NCC(c1cccs1)S(=O)(=O)c1ccc(F)cc1 (stereo not drawn) | 6.9% (active) |
| COc1ccccc1OCCn1c(SCC(N)=O)nc2ccccc21 | 0% (inactive) |
| CCOc1ccc(OCC(=O)Nc2c3c(nn2C(C)(C)C)CS(=O)(=O)C3)cc1 | 7.3% (active) |
| COc1ccccc1OCC(=O)Nc1c2c(nn1-c1ccc(F)cc1)CS(=O)(=O)C2 | -0.1% (inactive) |
| COc1ccc(NC(=O)CSc2nnc(C3CC3)n2C)cc1S(=O)(=O)N1CCCCC1 | -0.1% (inactive) |
| O=C1CC(Cc2ccccc2)C(=O)N1c1ccc(Cl)cn1 (stereo not drawn) | -0.3% (inactive) |
| c1ccc2c(NC3C4CC5CC(C4)CC3C5)nc(N3CCOCC3)nc2c1 (stereo not drawn) | 0.7% (inactive) |
| OC(CN1C2=NCCCN2c2ccccc21)c1ccc(Br)cc1 (stereo not drawn) | 0.6% (inactive) |
| CN(C)C(=S)Nc1ccc(Br)cc1Cl | 0.1% (inactive) |
| OC(COc1ccc(F)cc1Cl)CN1CCc2ccccc2C1 (stereo not drawn) | 0.1% (inactive) |
| COc1ccc(CC(=O)NC2CCSc3ccccc32)cc1OC (stereo not drawn) | 0.1% (inactive) |
| CN(C)N1C(N)=C(C#N)C(c2ccc(Br)cc2)C2=C1CCCC2=O (stereo not drawn) | 0% (inactive) |
| Cc1cc(=O)oc(C)c1C(=O)NC1CC(C)(C)NC(C)(C)C1 | -0.1% (inactive) |
| CC(=O)N1CSCC1C(=O)O (stereo not drawn) | 0.1% (inactive) |
| Cc1ccc(S(=O)(=O)N2CCN(CC(=O)N/N=C/c3ccc(Br)s3)CC2)cc1 | -0.1% (inactive) |
| CS(=O)(=O)N(CC(=O)N1CCCCCC1)c1cccc(Cl)c1Cl | -0.1% (inactive) |
| CCN(CC)CC1(O)CCN(C(=O)c2ccc(Cl)c(Cl)c2)CC1 | -0.1% (inactive) |
| CCOc1ccccc1Nc1nnc(SCC(=O)NCC2CCCO2)s1 (stereo not drawn) | 5.2% (active) |
| COc1ccc(NC(=O)CSc2nnc(-c3ccccc3F)n2C2CC2)cc1S(N)(=O)=O | 6.3% (active) |
| CCCn1c(=N)n(CC(=O)c2ccc(Cl)c(Cl)c2)c2ccccc21 | 9.7% (active) |
| COC(=O)C(Cc1c[nH]c2ccccc12)NC(=O)CCNC(=O)c1ccco1 (stereo not drawn) | 0.2% (inactive) |
| CCOC(=O)C1(CCOC)CCN(Cc2cc3ccccc3s2)CC1 | 2% (active) |

| Structure (SMILES) | activation |
| --- | --- |
| Cc1cc(C)c2[nH]c(=O)c(CN(Cc3ccccc3)C(=S)NCCCN(C)C)cc2c1 | 8.7% (active) |
| O=S(=O)(Nc1ccc(OC(F)(F)F)cc1)c1cccc2nonc12 | -0.1% (inactive) |
| CC(C)OC(=O)CN1C(=O)C(=O)c2ccccc21 | 14.6% (active) |
| CCOC(=O)c1ccc(NC(=O)CCn2c(=O)oc3ccccc32)cc1 | 0% (inactive) |
| COc1ccc(C23NCCN2C(=O)c2ccccc23)cc1 (stereo not drawn) | -0.1% (inactive) |
| Fc1cccc(Cl)c1COc1ccc(-c2nnco2)cc1 | -0.1% (inactive) |
| COc1cccc(NC(=O)N(C)C[C@@H]2Oc3ncc(Br)cc3C(=O)N([C@@H](C)CO)C[C@H]2C)c1 | 0.2% (inactive) |
| Cc1[nH][nH]c(=O)c1C(c1ccc(-c2ccc(Cl)cc2)o1)c1c(C)[nH][nH]c1=O | 0% (inactive) |
| COc1cccc(C(=O)Nc2nnc(S(=O)(=O)N3CCOCC3)s2)c1 | -0.1% (inactive) |
| CC(Sc1nnc(-c2ccccc2F)n1C1CC1)C(N)=O (stereo not drawn) | 0.1% (inactive) |
| N#Cc1cnn2cc(CCN3CCOCC3)c(-c3ccc(F)cc3)nc12 | -0.1% (inactive) |
| Cc1c(CCOC(=O)CC23CC4CC(CC(C)(C4)C2)C3)sc[n+]1Cc1ccc([N+](=O)[O-])cc1 | 0.1% (inactive) and -0.2% (inactive) |
| CCOc1ccccc1Nc1nnc(SCC(=O)Nc2cc(C)on2)s1 | -0.2% (inactive) |
| CCOC(=O)c1ccc(NC(=O)Cn2cnc3cc(C)c(C)cc32)cc1 | 3.2% (active) |
| O=c1ccc2cc(S(=O)(=O)N3CCN(c4ccccc4)CC3)ccc2o1 | 8.4% (active) |
| NC(=O)COC(=O)c1cc(S(=O)(=O)N2CCN(c3ccccc3)CC2)ccc1Cl | -1.4% (inactive) |
| Cc1ccc(S(=O)(=O)N2CCCCC2)cc1NC(=O)[C@@H]1CCCN1C(=O)c1cccs1 | 0.1% (inactive) |
| Cc1ccc(C)c(C(=O)N2CCC(n3nccc3NC(=O)C3CC3)CC2)c1 | 0.3% (inactive) |
| COc1ccc(NC(=O)COc2ccc(C(=O)c3ccc(F)cc3)cc2)cc1S(N)(=O)=O | 0% (inactive) |
| CCCOc1ccc(C2NC(=O)NC(c3ccccc3)=C2C(C)=O)cc1OCC (stereo not drawn) | -0.1% (inactive) |
| COCCn1c(SCC(=O)c2[nH]c(C)c(C(C)=O)c2C)nc2ccccc2c1=O | 0% (inactive) |
| O=C(Nc1nnc(S(=O)(=O)N2CCCCCC2)s1)c1cccc(Br)c1 | -0.2% (inactive) |
| COc1cc(-c2nnc(NC(=O)CS(=O)(=O)c3ccc(Cl)cc3)o2)cc(OC)c1OC | 0.5% (inactive) |
| Cc1ccc(NC(=O)c2ccc(Oc3ncccn3)cc2)cc1 | 5.5% (active) |

| Structure (SMILES) | activation |
| --- | --- |
| O=S(=O)(c1ccc(Cl)cc1)c1nc(-c2ccccc2F)oc1NCCN1CCOCC1 | 0.2% (inactive) |
| Cc1ccccc1NCC(=O)N/N=C\c1ccc([N+](=O)[O-])s1 | 9.3% (active) |
| CC[C@]12c3[nH]c4cc(CCC(=O)N(C)C)ccc4c3CCN1C(=O)[C@@H](CC(=O)NCC13CC4CC(CC(C4)C1)C3)C[C@@H]2C(=O)N1CCN(C(=O)C2CC2)CC1 | -0.1% (inactive) |
| O=C(NCC(=O)N(Cc1cccs1)C(C(=O)NC1CCCCC1)c1ccco1)c1cccs1 (stereo not drawn) | 0.5% (inactive) |
| Cc1nn(-c2ccccc2)c2c1C(c1cccc([N+](=O)[O-])c1)N(c1ccccc1)C(=O)N2 (stereo not drawn) | -0.2% (inactive) |
| Cc1ccsc1/C=N/NC(=O)Cc1cc(=O)[nH][nH]1 | -0.1% (inactive) |
| COc1ccc(F)cc1S(=O)(=O)N1CCCCC1 | -0.1% (inactive) |
| Cc1ccccc1S(=O)(=O)Cc1ccc(C(=O)NCCN2CCCCC2C)o1 (stereo not drawn) | -0.3% (inactive) |
| O=C(CN1CCN(Cc2ccccc2)CC1)Nc1ccc(F)c(F)c1 | -0.1% (inactive) |
| Cc1ccc(OCC(O)CN2CCN(CC(O)COc3ccc(C)cc3Cl)CC2)c(Cl)c1 (stereo not drawn) | 3.9% (active) |
| Cc1ccc(C(NC(=O)C2CCN(CCOc3ccc(Cl)cc3Cl)CC2)c2ccccn2)cc1 (stereo not drawn) | 0.4% (inactive) |
| COC(=O)c1ccc(C(=O)NC2CC(C)(C)Cc3c2cnn3-c2ccc(F)cc2)nc1 (stereo not drawn) | 0% (inactive) |
| CC(=O)N/C(=C/c1ccc(OC(F)F)cc1)C(=O)O | -0.4% (inactive) |
| O=C(c1ccc(N2CCCC2=O)cc1)N1CCN(c2ccc(C(F)(F)F)cc2[N+](=O)[O-])CC1 | 7% (active) |
| COc1ccc(OCc2cc(C(=O)N3CCCC3)no2)c2ccccc12 | 0.3% (inactive) |
| O=C(/C=C/c1ccc(Cl)cc1)NCCCn1ccnc1 | -0.1% (inactive) |
| CC(C)c1cccc(C(C)C)c1Nc1cn[nH]c1 | 0.6% (inactive) |
| O=C(Oc1ccccc1C(=S)N1CCCCC1)c1cc([N+](=O)[O-])cc([N+](=O)[O-])c1 | -0.2% (inactive) |
| Cc1cc(C)c(C#N)c(SCC(=O)NN2CC(=O)N(c3ccccc3F)CC2=O)n1 | -0.2% (inactive) |
| CCOCCCNCc1ccc(OCc2ccc(F)cc2)c(OC)c1 | 0.1% (inactive) |
| O=C(OCC(=O)N1CCc2ccccc21)c1ccc([N+](=O)[O-])cc1 | 0.1% (inactive) |
